Experimental findings from ChEMBL document CHEMBL4513216, “Probing the Open Global Health Chemical Diversity Library for Multistage-Active Starting Points for Next-Generation Antimalarials” (ACS Infect Dis, 2020) are described below.

The campaign covered roughly 69,000 compounds. About 8,600 (12%) showed an effect of 50% or more. What follows is part of a selection rich in strong results, with near analogues and random picks from the rest.

This test concerns Plasmodium berghei. Briefly: Screen against P. berghei liver stage (PbLuc), transformed with Luciferase, at 10uM. The test is classed as functional, HepG2. To be noted: tested at 10 uM.
`Cc1nc2ccccn2c1CN1C[C@@H](CN(C)C)[C@@H](CO)C1`: the INHIBITION is on record as 45.3%. For the molecule `COC(=O)N1CCN(Cc2ccccc2Cl)CC1`, the INHIBITION worked out at 33.7%. The figure for `CN(C)CCN1C(=O)CCC12CCCN(C(=O)CC1CC1)CC2` (centres undefined) is 51.9%. Regarding `CO[C@H]1CC[C@H]2[C@H]1OCCN2C(=O)CCOc1ccccc1`, the INHIBITION worked out at 14%.

`CCN1CC(C(=O)N2CCc3cc(C(N)=O)n(C)c3C2)CCC1=O` (centres undefined): the INHIBITION is on record as 54.5%.

As for `COc1ccnc(N2CCC3(CCCN(CC4CC4)C3=O)C2)n1` (centres undefined), the INHIBITION is listed as 30.3%.

On to `CN(Cc1cn2c(n1)CN(C1CCOC1)CC2)Cc1ccco1` (centres undefined), for which the INHIBITION is listed as 10%. The figure for `Cc1ccc(CNC2CC3(CCN(CCO)CC3)c3ccccc32)s1` (centres undefined) is 60.2%; for `CCc1c(C)sc2ncnc(N3CCN(C4CCOCC4)CC3)c12` it is 4.15%. As to `Cc1cc(C)n(CC(=O)N2CCC(c3ccn4nccc4n3)CC2)n1`, the INHIBITION was 19.5%. Turning to `COc1c(C(=O)NCC2CCCO2)nnn1Cc1ccccc1` (centres undefined), the INHIBITION is reported as -14.7%. `Cn1nccc1CN1CCOC(c2cccc(-c3cncnc3)n2)C1` (centres undefined): the INHIBITION is on record as 16.55%.

`CCOC(=O)N1CCC(NC(C)c2ccccc2-n2cccn2)CC1` (centres undefined): the INHIBITION is recorded as 17.5%. As for `CCCn1ncc(C(=O)N2CCCC(OCc3ccccn3)C2)c1C` (centres undefined), the figure is -38.6%. As for `O=C(c1cnc(-c2cccnc2)nc1)N1CCSCC1`, the figure is 51.9%. The figure for `CN(Cc1noc(C2CC2)n1)C1CCN(Cc2ccncc2)C1` (centres undefined) is 45.8%; for `CN(CCCC1CCCO1)S(=O)(=O)NCc1ccccc1` (centres undefined) it is 16.1%; for `c1ccc(-c2nnc3sc(CCN4CCCC4)nn23)cc1` it is 54.3%.

In the case of `COc1ccccc1C(=O)N1CCN(C(=O)Cc2ccccn2)CC1`, the INHIBITION is reported as -36.1%.

Consider `CC(C)NC(=O)N1CCCCC1c1nnc2n1CCNC2` (centres undefined), for which the INHIBITION came out at 54.9%. As for `CC(C)c1cc(C(=O)N2CCC3(CC2)c2ccccc2[C@@H](N)[C@@H]3O)cs1`, the figure is 41.1%. As for `c1csc(CN2CCCn3cnc(CN4CCCC4)c3C2)c1`, the figure is 41.6%; as for `CN(C)CC(=O)N1CCC2(CC1)CN(Cc1ccccc1)C2`, 33.4%. Regarding `Cc1n[nH]c(C)c1-c1nccnc1CC1CCCN(C)C1` (centres undefined), the INHIBITION amounted to 23.2%.

Regarding `c1ccc2sc(CN3CCCC3c3noc(C4CC4)n3)nc2c1` (centres undefined), the INHIBITION is 78%. The figure for `CN(CCNC(=O)c1cnc(-c2ccccc2)nc1)S(C)(=O)=O` is 57.1%; for `CCS(=O)(=O)N1Cc2ccccc2CC1C(=O)OCc1c(C)noc1C` (centres undefined) it is -16.3%; for `CNC(=O)[C@@H]1C[C@@H](NC(=O)c2ccc(OC)o2)CN1Cc1sccc1C` it is 20.8%. With `Cc1noc(C)c1-c1cncc(CC2CCN(C(=O)c3cc[nH]n3)C2)n1` (centres undefined), the INHIBITION came to 22%.

Take `Cn1cc(C(=O)Nc2cccc(F)c2)ccc1=O`: the INHIBITION is recorded as 42.6%. The figure for `CCS(=O)(=O)c1ccc(N2CCC(NC(=O)c3cnn(C)c3)CC2)cc1` is 43.4%; for `COCCN(Cc1ccncc1)C(=O)C1COc2ccccc2C1` (centres undefined) it is 45.8%; for `N#Cc1cccc(CN2Cc3nccn3CC(CN3CCCC3)C2)c1` (centres undefined) it is -13%. The figure for `CCS(=O)(=O)CCNC(=O)[C@@]12CNC[C@@H]1CN(C1CCCC1)C2` is 30.8%; for `Cc1cnc(N2CC[C@@H]3OC(COCC(=O)N(C)C)CC[C@@H]32)nc1` (some centres undefined) it is 14.1%. For `Cc1n[nH]c(C)c1CCN(C)C(=O)C(c1cccnc1)N1CCOCC1` (centres undefined), the INHIBITION was determined as -12.5%. Take `COc1cccc(CN(C)Cc2c(C)noc2C)c1OC`: the INHIBITION is on record as -6.61%. The figure for `COc1ccc(S(=O)(=O)NC(=O)COC2CCCCC2)cc1` is 14.1%. As for `O=C(NCc1cccnc1)Nc1cc(C(F)(F)F)c[nH]c1=O`, the figure is -5.77%. The figure for `Cc1nc(C)n(C2CCCN(C(=O)c3ccc(O)nc3)C2)n1` (centres undefined) is 16.1%. Regarding `CCc1ncc(C(=O)N2CCCN(C3CCCCC3)CC2)cn1`, the INHIBITION is 37.7%.

For the molecule `C[C@@H]1CN(c2nc(N)nc3c2CCC3)C[C@]1(C)O`, the INHIBITION is listed as 8.53%.

`O=C(NCC(c1ccccc1)N1CCOCC1)Nc1cn[nH]c1` (centres undefined): the INHIBITION was -113%. The figure for `CC1CC2(CCN(C(=O)c3c[nH]cn3)CC2)c2ccccc21` (centres undefined) is 5.68%; for `CCn1cnnc1CNC(=O)N(C)Cc1ccc2c(c1)OCO2` it is 59.4%. On to `CN(C)CCN(C)C(=O)NC1CCC(Oc2ccccc2C#N)CC1` (centres undefined), for which the INHIBITION is 34%. As for `OCc1cnc(Nc2ccccc2)nc1`, the figure is -7.27%; as for `CCN1CC2(CC1=O)CN(C(C)=O)CCN(C(=O)NC(C)C)C2` (centres undefined), -17.2%. The figure for `O=C(CCc1ccccc1)N1CCCCC1C1OCCO1` (centres undefined) is 72.1%; for `O=C1CC2(CCN(CC3CCOC3)CC2)CN1Cc1cc(F)cc(F)c1` (centres undefined) it is 46.8%; for `Cc1noc(C(C)C)c1C(=O)NCCN1CCOCC1` it is -31.8%.

For the molecule `O=C(c1nsc(Cl)c1Cl)N1CCc2nc3sccc3c(=O)n2CC1`, the INHIBITION is -14.1%. The figure for `COC(=O)CCN(C)C(=O)c1csc(Cc2ccccc2F)n1` is 91.3%; for `C(=C\c1ccccc1)/CNCC1CCc2nncn2C1` (centres undefined) it is 17.1%; for `O=C1N(c2ccsc2)CCC12CCCN(c1ccccn1)C2` (centres undefined) it is 42.1%. Regarding `CSCC(CCO)NC(=O)Nc1cc(C)ccc1C` (centres undefined), the INHIBITION is recorded as 40.9%. The figure for `CCCC1(CO)CCCN(C(=O)CN2CCN(CC)CC2)C1` (centres undefined) is 17.4%; for `c1cnc(NCC2Cn3nnc(-c4ccoc4)c3CO2)nc1` (centres undefined) it is 25.2%. As for `NS(=O)(=O)N1CCc2ccc(NC(=O)Cc3ccccc3F)cc21`, the figure is 54.4%; as for `C/C=C(\C)CN1C[C@H](NC(=O)CN2CCCC2=O)[C@@H](c2ccc(C)o2)C1`, 18.3%. Consider `Cc1cc(C(=O)N2CCCC(C)C2)ccc1NCC(=O)N1CCOCC1` (centres undefined), for which the INHIBITION is -47.6%. The figure for `Cc1cccc2nc(C(=O)N3CCCC[C@]4(C)NC(=O)CC[C@H]34)cn12` is 22%; for `O=C(CN1CCSC(c2ccccc2)C1)NCc1ccccn1` (centres undefined) it is 31.9%. As for `O=C(C1=CCCC1)N1CCC2(CC1)CC(Oc1cccnc1)CO2` (centres undefined), the figure is 41.3%. The figure for `Cc1nc(C2CCCN(C(=O)c3ccncc3)C2)c2sccn12` (centres undefined) is 35.2%; for `CC1c2ncc(COCC3CC3)n2CCN1C` (centres undefined) it is 21.7%; for `COc1cccc(CC(=O)NC(C)c2nc3cccnc3n2C(C)C)c1` (centres undefined) it is -17.7%.

Consider `CNC(=O)c1cc2c(nc1N(C)C)CCN(c1ncc(F)cn1)CC2`, for which the INHIBITION is 50.3%. As for `c1cncc(CN2CCN3C[C@H](Oc4cncnc4)C[C@H]3C2)c1`, the figure is 27.6%.

Turning to `O=C(c1ccco1)N1C[C@@H]2CCN(c3cccnc3)C[C@@H]2C1`, the INHIBITION is 90.5%.

As to `CC(=O)N1N=C(Cc2ccccc2)OC1C(=O)NCC(=O)OC(C)(C)C` (centres undefined), the INHIBITION is listed as 12.5%. Turning to `CC(C)NC(=O)Cn1cc(-c2ccccc2)cn1`, the INHIBITION came to -16.7%. As for `COCCCN1CCN(CCOC)C(C)C1` (centres undefined), the figure is -23.8%; as for `CC(=O)c1cccc(CN2CC(Oc3ccccc3C)C2)c1`, 52%; as for `CN(Cc1n[nH]c2c1CCC2)C(=O)CCc1cc2n(n1)CCNC2`, 46.3%. For `CS(=O)(=O)N[C@@H]1CCN(Cc2cccnc2)[C@H]1Cc1cccnc1`, the INHIBITION is recorded as 45.1%. Turning to `O=C1[C@@H]2CCN(Cc3ccoc3)C[C@@H]2OCCN1c1ccccc1`, the INHIBITION amounted to 21.6%.

`Cc1c(C(=O)N2CCC(O)(CN(C)C)C2)c2ccccc2n1C` (centres undefined): the INHIBITION came to 35.2%. As for `CCOc1ccc2ccccc2c1CNCC1CCNCC1`, the figure is 49.2%. The figure for `CC(C1CCN(Cc2ccc(N(C)C)nc2)CC1)N1CCOCC1` (centres undefined) is 36.2%; for `N#Cc1cc(F)ccc1NCC1CCS(=O)(=O)CC1` it is -3.26%; for `COCc1noc(C2(c3ccc(F)cc3)CCC2)n1` it is 77.2%.

Turning to `Cc1ccc(OC2(C(=O)O)CCN(C(=O)CCc3ccco3)CC2)cn1`, the INHIBITION is given as 34.4%. On to `COC(=O)c1ncccc1N1CCCCC1`, for which the INHIBITION is recorded as 89.1%. As for `CCOC(=O)CC1CCCCN1C(=O)c1cc(C)on1` (centres undefined), the INHIBITION is on record as 17.5%.

As for `CCN(CC)S(=O)(=O)N(Cc1cccc(C)c1)Cc1ccccn1`, the INHIBITION was 9.63%. As for `O=C(NC1CC1)C1CN(c2nc3ccccc3s2)CCN1` (centres undefined), the figure is 65.6%; as for `CCc1ncc(C(=O)N(C)Cc2cc(-c3ccncc3)no2)cn1`, 59.7%; as for `Cc1cc(CN2CCN(CC(O)c3ccccc3)CC2)no1` (centres undefined), 36.4%. As for `Cc1ccc(-n2cc(C(=O)N3CCCC(n4cccn4)C3)nn2)cc1` (centres undefined), the figure is -2.19%; as for `CCN(CC)CC1CN(Cc2ccco2)Cc2nccn2C1` (centres undefined), -33.9%.

Take `O=C(NC[C@H]1OC[C@@H]2CN(Cc3ccco3)CC[C@@H]21)c1cccnc1`: the INHIBITION is given as 8.03%. The figure for `O=C(c1ccc2c(c1)CCCC2)N1CCn2ncnc2C1` is -0.275%; for `Cc1noc2ncc(C(=O)N3CCCC(n4ccnc4C)C3)cc12` (centres undefined) it is 32.3%. As for `Cc1noc(C)c1C(=O)N(C)C(C)c1cccnc1` (centres undefined), the figure is 79%; as for `COCC1COCCC12CCN(Cc1cccs1)CC2` (centres undefined), 23.6%; as for `CN(C)CC(=O)N1Cc2nnn(C)c2C(COCC2CC2)C1` (centres undefined), 24%.

Take `Cc1ccc(N2CCC3(CCCN(C(=O)c4cnccn4)C3)C2)nn1` (centres undefined): the INHIBITION stood at 18.5%.

On to `Cn1cc(C2CCCN2Cc2cscn2)cn1` (centres undefined), for which the INHIBITION is 42%. For the molecule `C[C@H]1CN(C)C[C@@]12COCCN(C(=O)Cc1ccccc1)C2`, the INHIBITION came out at -21.7%.

Regarding `O=C(NCc1ccco1)Nc1cccc(S(=O)(=O)C(F)F)c1`, the INHIBITION is on record as 42.4%. `Cc1cnc(N2CCCn3c(nnc3Cn3cccn3)C2)nc1`: the INHIBITION is 16.9%. The figure for `COc1ncccc1C(=O)N1CCCC1c1c(C)nn(C)c1Cl` (centres undefined) is -23.9%; for `O=S(=O)(c1cccs1)N1CCCn2nnc(CN3CCCCC3)c2C1` it is 23.2%; for `Cc1nc2ccc(C(=O)N3CCn4c(C)nnc4C3)cc2nc1C` it is 1.56%. As for `CCCN(CCC)c1ncc(S(=O)(=O)c2cccc(C)c2)c(N)n1`, the figure is 6.29%; as for `CC(C)NC(=O)N1CCC2(CCC(=O)N2CCN(C)C)CC1`, 60.5%. The figure for `COCCNc1nc(-c2ccc(S(=O)(=O)N3CCCCCC3)cc2)cs1` is 62.8%; for `CCOC(=O)NCCNC(=O)c1cc2ccccc2nc1N1CCCC1` it is -7.36%.
